# Bioassay records from PubChem.
# 12-hLO inh – blocks human 12-lipoxygenase activity. P18054. Potency, µM (titrated, usually from 57.1 µM), inactives show at the highest dose activity change, negative = inhibition, hits mostly inhibitors. 0.12% of 150,000 active. purified 12-hLO, xylenol orange hydroperoxide absorbance; also: potency is read from the fitted curve at half-maximal effect; nearly all actives have a fitted effect of over 55% in size
#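 Xylenol orange chromogenic assay: hydroperoxide from 12hLO oxidises Fe(II), giving red-shifted Fe(III)-XO absorbance. Conditions: 150 nM enzyme, 40 uM arachidonic acid, 25 mM Hepes pH 7.0, 0.01% Triton X-100, 30 min, room temperature.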
# PNC inhibitor – blocks assembly of the perinucleolar compartment | activity change (PNC), negative = inhibition, % at 10 µM | 3.1% of 140,000 active | PC3M PTB-GFP, PNC prevalence imaging, 16 h; hits give low values;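 active = readout at or below -70, meaning at least 70% loss of cells showing the perinucleolar compartment, a nuclear body marking cancer cells; inconclusive = readout between -30 and a set limit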;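 also: plate controls were DMSO wells for no effect and camptothecin positive control wells for full effect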
#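 Compounds are pinned in duplicate onto adhered PC3M cells stably expressing GFP-tagged PTB and incubated 16 h at 37 C. Cells are then fixed, nuclei stained with Hoechst, and PNC-positive cells counted.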
# ALDH1A1 block – blocks purified human ALDH1A1 activity. P00352. Purified ALDH1A1, NADH fluorescence, propionaldehyde substrate. Potency, µM (highest dose often 75.3 µM), for the others: at the highest dose activity, negative = inhibition, most hits filed as inhibitors. 7.3% of 220,000 active. AID 1030; active = well fitted inhibition curve with a large enough effect, not every such curve was filed as active; inconclusive = small, poorly fitted or top-dose-only effect, or another doubt; inactive = no such curve, though single readings can be large or run the other way;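 also: potency is read from the fitted curve at half-maximal effect; plate controls were no enzyme wells and a reference inhibitor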
# Target sequence (P00352 whole entry, looked up): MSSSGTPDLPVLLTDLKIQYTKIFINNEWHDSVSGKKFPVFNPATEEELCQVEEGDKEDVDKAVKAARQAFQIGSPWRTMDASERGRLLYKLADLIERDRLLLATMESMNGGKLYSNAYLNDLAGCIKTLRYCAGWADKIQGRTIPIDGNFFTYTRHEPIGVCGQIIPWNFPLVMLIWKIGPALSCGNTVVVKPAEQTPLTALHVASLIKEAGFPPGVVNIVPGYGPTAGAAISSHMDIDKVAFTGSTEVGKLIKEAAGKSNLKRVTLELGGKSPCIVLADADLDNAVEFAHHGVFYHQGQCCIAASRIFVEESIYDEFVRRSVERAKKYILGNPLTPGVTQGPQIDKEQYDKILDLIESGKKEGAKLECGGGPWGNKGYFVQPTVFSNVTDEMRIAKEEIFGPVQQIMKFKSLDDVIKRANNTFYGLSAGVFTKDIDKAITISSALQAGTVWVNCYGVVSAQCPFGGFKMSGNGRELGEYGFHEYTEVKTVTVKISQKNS
# GLA spleen mod – alpha-galactosidase A (human) modulation; P06280; human spleen homogenate, 4MU-alpha-Gal fluorescence, 40 min; Potency, µM (highest dose often 80 µM), without a hit: at the top dose activity change, negative = inhibition, usual class: inhibitors; 0.008% of 240,000 active;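 also: potency is read from the fitted curve at half-maximal effect; 0% = enzyme with vehicle and -100% = no enzyme basal signal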
#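 Inhibition or activation of alpha-galactosidase in human spleen homogenate is scored by 4-MU fluorescence after 40 min at 37C, pH 5.0, with 1 mM substrate. AC50s come from concentration-response fitted to the Hill equation.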
# GLA inh pH 4.5 – alpha-galactosidase A (human) inhibition, pH 4.5; P06280; activity change, negative = inhibition, % at 105 µM; purified enzyme, 4-MU-alpha-Gal fluorescence, pH 4.5; AID 1467; 230,000 tested, under 10 active;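 also: 0% = full activity with enzyme and -100% = basal without enzyme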
# HPGD inh – blocks human HPGD enzyme activity | Potency, µM, inactives show at the highest dose activity change, negative = inhibition, hits mostly inhibitors | P15428 | purified HPGD, NADH fluorescence kinetic, PGE2 substrate | 4.3% of 150,000 active; active = well fitted inhibition curve with a large enough effect, not every such curve was filed as active; inconclusive = small, poorly fitted or top-dose-only effect, or another doubt; inactive = no such curve, though single readings can be large or run the other way; also: potency is read from the fitted curve at half-maximal effect
#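 NADH formation kinetics: reaction with 30 uM PGE2 and 1 mM NAD+ (final), 20 nM enzyme, Tris-HCl pH 8 with Tween 20, after 15 min compound preincubation at room temperature. Fluorescence change, last versus first of five reads.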
# The depositor's hits bear a star; ? = inconclusive; / = no result shown; [ ] = another dose, or the depositor's remark. Sampled rows, rich in hits. Any-hit rate of the full collection: about 10%. Unless noted, calls follow the shape of the dose curve; as a rule, active = well fitted curve in the direction sought with a large enough effect; inconclusive = small, poorly fitted or top-dose-only effect, or another doubt; inactive = no such curve, though single readings can be large; an effect the other way counts as inactive or inconclusive. Unless noted, % is scaled to controls: 0 for no effect and ±100 for the full control effect.
SMILES,12-hLO inh,PNC inhibitor,ALDH1A1 block,GLA spleen mod,GLA inh pH 4.5,HPGD inh
Cc1cc(C(=O)N/N=C2\CC(=O)CC(C)(C)C2)c(C)n1-c1ccccc1,-6%,-95*,?,6%,-4,-22%
CCCOc1ccc(/C(O)=C2\C(=O)C(=O)N(CCCOC)C23C(=O)N(C)c2ccccc23)cc1 (stereo not drawn),12%,-106*,-7%,2%,0,-15%
NS(=O)(=O)c1cccc(NC(=O)COC(=O)CC2CC3CCC2C3)c1 (stereo not drawn),/,/,-12%,2%,-2,/
COC(=O)C1=C(C)NC2=C(C(=O)CCC2)C1c1ccc(-c2ccsc2C(=O)OC)o1 (stereo not drawn),/,/,?,2%,-8,/
COc1ccc(N2C(=O)CC(N3CCN(c4ccc(S(=O)(=O)N5CCCC5)cc4)CC3)C2=O)cc1 (stereo not drawn),3%,-26,22µM*,-10%,-13,7%
FC(F)(F)c1ccc(C2[C@H]3CN(CC4CCCCC4)[C@H](c4ccccc4)C34CC2(c2ccccc2)C4)cc1 (stereo partly drawn),-5%,/,-9%,6%,0,-10%
CCCCCCCC[n+]1c(C)n(-c2ccccc2)c2ccc(NC(C)=O)cc21,/,/,-2%,6%,-5,/
Cc1ccc(C(C)C)cc1C(=O)CC1(O)C(=O)N(C)c2ccccc21 (stereo not drawn),-5%,7,-4%,-9%,4,-11%
COc1ccccc1-n1c(SCC(N)=O)nnc1-c1ccc(S(=O)(=O)N2CCCCC2)cc1,-4%,27,4.5µM*,-8%,-12,-6%
COc1cc2nc(C3CCC3)nc(N3CCN(c4ccccn4)CC3)c2cc1OC,-2%,4,8.9µM*,3%,-15,-11%
COc1ccc(N=C2SC(C(=O)Nc3ccc(OC)cc3)CC(=O)N2CCN2CCOCC2)cc1 (stereo not drawn),-5%,42,?,5%,-3,2%
CC(C)[C@H](NC(=O)[C@H](CCC(N)=O)NC(=O)CNC(=O)[C@@H]1CCCN1C(=O)[C@H](Cc1ccc(O)cc1)NC(=O)CN)C(=O)O,/,/,/,-22%,/,/
C=CCC1(C)OC=Cc2nc3cc(Cl)c(Cl)cc3nc21 (stereo not drawn),/,/,?,5%[17.5 µM],/,/
COc1ccc(O[C@H]2C=C[C@@H](c3ccccc3)O[C@H]2CO/N=C\C[C@@H]2C=C[C@H](OC(C)=O)[C@H](COC(C)=O)O2)cc1,/,/,?,-5%[17.5 µM],/,/
CCOC(=O)N1CCN(C(=O)C2CCCN(Cc3nc(-c4ccc(Cl)cc4)oc3C)C2)CC1 (stereo not drawn),0%,-100*,?,-5%,-3,-9%
C[C@H](NC(=O)c1[nH]cnc1C(=O)Nc1ccc(CNC(=O)OC(C)(C)C)cc1)C(=O)OC(C)(C)C,/,/,/,-6%,-8,/
C1OCOCO1,-1%,/,6%,-19%,/,-10%
Cc1c(C(=O)N(C)C2CCCCC2)sc2nc3ccc(N)cc3n12,1%[0.00818 µM],/,?,-7%,-5,8.9µM*
O=C(O)c1cccc(CN2C(=O)SC(Nc3ccccc3)C2=O)c1 (stereo not drawn),2%,-5,7.1µM*,-1%,0,-10%
COc1cccc(NC(=O)Cc2nnc(SCCOc3ccccc3)n2C)c1,-2%,8,-11%,-11%,3,-3%
O=C(c1ccco1)N1CCN(Cc2nc(Cc3ccccc3)no2)CC1,/,/,22µM*,?,-5,/
COC[C@H]1O[C@@H](c2c(OC)cc(OC)cc2OC)[C@H](OC)[C@@H](OC)[C@@H]1OC,/,/,6%,-6%,-6,-10%
CCN(CC)S(=O)(=O)c1ccc(NC(=O)CSc2nnc(-c3ccc(F)cc3)o2)cc1,-27%,-107*,-5%,-8%,0,-2%
COc1ccc(CCN2C(=O)CC(C(C)c3ccccc3)C2=O)cc1OC (stereo not drawn),/,/,1%,-10%,10,/
NC(=O)c1ccccc1N=Cc1ccccn1,-1%,?,?,0%,5,?
SMILES,12-hLO inh,PNC inhibitor,ALDH1A1 block,GLA spleen mod,GLA inh pH 4.5,HPGD inh
CC(N)(Cc1ccc(O)c(O)c1)C(=O)O (stereo not drawn),/,/,2.2µM*,-25%,-10,10µM*
O=C(O[C@@H]1OC2COC(=O)c3cc(O)c(O)c(O)c3-c3c(cc(O)c(O)c3O)C(=O)O[C@@H]([C@H]1O)[C@@H]2O)c1cc(O)c(O)c(O)c1,-7%,48,-10%,4%,-7,1.8µM*
COc1cccc(N2CCN(CC(=O)Nc3ccc(SC(F)F)cc3)CC2)c1,3%,-29,-5%,-6%,-9,/
COc1cc(C=O)c(Br)cc1OCC(=O)NCCc1ccccc1,/,/,-6%,8%,4,/
O=S(=O)(Cc1ccccc1)c1nnnn1-c1ccccc1,/,/,0.45µM*,-1%,-11,-20%
COCCCNC(=O)c1ccc(N(C)S(C)(=O)=O)cc1,0%,?,-4%,2%,2,-13%
COc1ccc(C(=O)N/C(=C\c2cccc([N+](=O)[O-])c2)C(=O)Nc2cccc(C(=O)O)c2)cc1,/,/,13µM*,1%,5,/
Cc1cc(=O)oc2ccc(OCC(=O)N3CCc4ccccc43)cc12,-3%,13,16µM*,2%,0,-20%
CC(C)C1CC(CCN)(Cc2ccccc2)CCO1 (stereo not drawn),/,/,-6%,-18%,-10,/
C#CCOCCOCCOCCNc1nc(N2CCN(C(=O)[C@H](CCC(=O)O)n3cc(C(N)[C@H](C)CC)nn3)CC2)nc(N2CCN(C(=O)[C@H](CCC(=O)O)n3cc(C(N)[C@H](C)CC)nn3)CC2)n1 (stereo partly drawn),/,/,4%,-6%,-3,/
COC(=O)CCC(=O)Nc1cc(S(=O)(=O)Nc2ccc(Cl)cc2)ccc1N1CCOCC1,-21%,?,20µM*,4%,12,?
CNC(=O)C1C(=S)NC(N)=C(C#N)C1c1ccccc1 (stereo not drawn),?,-4,18µM*,2%,4,-8%
O=C(Cc1ccc(F)cc1)OCC(=O)c1cc2ccccc2o1,-14%,20,?,-16%,-3,?
CCOc1ccc(C2NC(=O)C(C#N)=C(S)N2c2ccc(OC)cc2)cc1OC (stereo not drawn),1%,20,20µM*,3%,-19,-29%
COC(=O)/C(=C\c1c(OC)cc(OC)cc1OC)C(=O)c1ccc2c(c1)OCO2,/,/,/,-19%,/,/
O=C(NC1CCCC1)C(c1cccs1)N(Cc1ccco1)C(=O)c1csnn1 (stereo not drawn),-1%,?,?,-15%,3,-17%
O=C(Nc1cnn(Cc2ccc(Cl)c(Cl)c2)c1)c1nc2ncccn2n1,-8%,21,-3%,-2%,3,20µM*
CC(=O)NC(Cc1cccc(F)c1)C(=O)NC1CCN(C(=O)c2ccc(C)cc2)CC1 (stereo not drawn),/,/,14µM*,-6%,9,/
N=C1S/C(=C\c2ccco2)C(=O)N1c1ccc2c(c1)OCO2,/,/,?,3%,-1,/
CCn1nc(C)c(CNC(=O)CCc2nnc(-c3ccc(C(C)=O)s3)o2)c1C,/,/,32µM*,4%,0,/
